# Results reported in PubChem BioAssay (NCATS).
# A number with no mark means an inactive call. Records with an inconclusive call do not appear. Where a call stands in place of a potency, no number is given. Active and inactive are the calls of the source. Calls follow the shape of the dose curve; as a rule, active = well fitted curve in the direction sought with a large enough effect; inconclusive = small, poorly fitted or top-dose-only effect, or another doubt; inactive = no such curve, though single readings can be large; an effect the other way counts as inactive or inconclusive.
# Columns and labels:
# [1] = system: CRL-7250; assay: qHTS assay to identify novel small-molecules to repurpose for Merkel cell carcinoma treatment (AID 1296009); conditions: MCC and control cell lines, CellTiter-Glo viability, 72 h; series mostly up to 92 µM; also: nearly all actives have a fitted effect of over 60% in size
# Outline: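 Cells were incubated with compound for 72 hr at 37 degree celsius before CellTiter-Glo addition. Luminescence was normalized with no-cell wells as full cytotoxicity and DMSO as baseline.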
# [2] = system: Zika virus NS2B-NS3 protease (unlinked complex); assay: Primary screen GU Rhodamine qHTS for Zika virus inhibitors: Unlinked NS2B-NS3 protease assay (AID 1347159); also: nearly all actives have a fitted effect of over 60% in size
# Outline: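 Noncovalent NS2B hydrophilic domain/NS3 protease complex (25 nM final) in 10 mM Tris-HCl pH 8.0, 0.01% Tween 20, preincubated 15 min with compounds (up to 114 microM), then 1.5 microM Rhodamine110 substrate. Fluorescence change over 15 min fitted to 4-parameter Hill.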
# [3] = system: Zika virus NS2B-NS3 protease (linked construct); assay: Primary screen NINDS Rhodamine qHTS for Zika virus inhibitors (AID 1347160); also: nearly all actives have a fitted effect of over 55% in size
# Outline: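 Purified NS2B-NS3 protease with the NS2B hydrophilic domain joined by a flexible linker (25 nM) in 10 mM Tris-HCl pH 8.0, 0.01% Tween 20, preincubated 15 min at RT with compound; Rhodamine110 peptide substrate 1.5 µM; fluorescence change over 15 min; 4-parameter Hill fit.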
# [4] = target: Calcium and integrin-binding protein 1 (Homo sapiens) (UniProt Q99828); assay: Primary qHTS for Identification of Calcium Integrin Binding Protein 1 (CIB1) Competitor (AID 1508620);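 also: GST tagged CIB1 binding a fluorescein labelled alphaIIb integrin peptide tracer; top concentration of the series differs between compounds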
# Outline: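 Fluorescence polarization competition: GST-tagged CIB1 (1 uM final) preincubated with compound 15 min at room temperature, then FITC-labelled alphaIIb peptide (100 nM final) added. After 15 min at room temperature, polarization read at Ex 480/Em 540.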
# [5] = target: Glutathione peroxidase 1 (Homo sapiens) (UniProt P07203); assay: Primary qHTS Assay for Inhibitors of Recombinant Selenoprotein Glutathione Peroxidase 1 (GPX1) (AID 1845191); also: nearly all actives have a fitted effect of over 65% in size
# Outline: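 GR-coupled assay: compounds preincubated 30 min at room temperature with GPX1, then reaction started with CHP; final 10 nM GPX1, 1 mM GSH, 0.5 mM CHP, 0.5 mM NADPH, 100 nM GR, 0.01% BSA, pH 7.5 Tris buffer. NADPH fluorescence (340/450 nm) read at 0 and 15 min.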
# [6] = target: Phospholipid hydroperoxide glutathione peroxidase GPX4 (Homo sapiens) (UniProt P36969); assay: Primary qHTS Assay for Inhibitors of Recombinant Selenoprotein Glutathione Peroxidase 4 (GPX4) (AID 1845192); also: nearly all actives have a fitted effect of over 65% in size
# Outline: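 GR-coupled assay: recombinant GPX4 preincubated 30 min with compound at room temperature; final 200 nM GPX4, 1 mM GSH, 0.5 mM cumene hydroperoxide, 0.5 mM NADPH, 100 nM GR, 0.01% BSA, pH 7.5 Tris. NADPH fluorescence (340/450 nm) read at 0 and 15 min.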
# [7] = target: Luciferin 4-monooxygenase (Photinus pyralis) (UniProt P08659); assay: Primary firefly luciferase (FLuc) qHTS assay for identification of artifact compounds. (AID 1845220); conditions: outcome: dose series up to 54.1 µM unless noted; also: nearly all actives have a fitted effect of over 60% in size
# Outline: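 D-luciferin and ATP (10 uM each, final) in Tris acetate buffer pH 7.6 were incubated with compounds for 15 min at room temperature. The reaction was started with 10 nM Photinus pyralis luciferase and luminescence read after 5 min. Percent inhibition was fitted to a 4-parameter Hill equation.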
# [8] = Primary fluorescence-based thiol-reactive (MSTI) qHTS assay for identification of artifact compounds. (AID 1845221);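 also: thiol-reactive compounds lower the probe fluorescence signal; nearly all actives have a fitted effect of over 65% in size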
# Outline: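 Probe: MSTI 4 uM, PBS pH 7.4, 2% DMSO. Incubation 1 h, RT, light-protected. Readout fluorescence 525/598 nm.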
# [9] = system: Nanoluciferase (engineered Oplophorus gracilirostris luciferase); assay: Primary Nanoluciferase (NLuc) qHTS assay for identification of artifact compounds. (AID 1845222)
# Outline: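 Diluted conditioned medium from NLuc-expressing S16 cells treated with compounds for 15 min at room temperature, then Nano-Glo substrate added; luminescence read after 5 min. Percent inhibition versus no-enzyme and DMSO controls fitted to 4-parameter Hill equation.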
# [10] = Primary redox qHTS assay for identification of artifact compounds. (AID 1845223)
# Outline: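 Amplex Red (25 uM) and HRP (250 mU/mL) in HBSS, with compounds for 15 min, then 250 uM DTT for 30 min, room temperature, dark. Fluorescence 525/598 nm read; normalized to DMSO and 10 uM DA3003; Hill fit.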
# [11] = system: NIH3T3; assay: Cytotoxic Profiling of Annotated Libraries Using Quantitative High-Throughput Screening (AID 1296008); conditions: Five cell lines viability, CellTiter-Glo ATP luminescence, 48-72 h; max response: stronger effect = lower value; also: potency is read from the fitted curve at half-maximal effect; nearly all actives have a fitted effect of over 60% in size
# Outline: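 Cells exposed to compounds for 48 or 72 hr at 37 degrees Celsius. Viability read as ATP-coupled luminescence with CellTiter-Glo after 10 min at room temperature.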
# [12] = system: C33A; assay: Primary qHTS to identify gynecologic anti-cancer compounds using libraries of approved drugs and bioactive compounds (AID 1345084); conditions: Gynecologic cancer cell panel viability, ATPlite luminescence, 48 h; series mostly up to 57.5 µM; also: nearly all actives have a fitted effect of over 55% in size
# Outline: (§1)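 Cell viability after 48 h drug treatment, ATPlite luminescence readout; five doses.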
# [13] = system: CAOV3; assay: as above; conditions: Gynecologic cancer cell panel viability, ATPlite luminescence, 48 h; series mostly up to 57.5 µM
# Outline: as §1
# [14] = system: CASKI; assay: as above; conditions: Gynecologic cancer cell panel viability, ATPlite luminescence, 48 h; series mostly up to 57.5 µM
# Outline: as §1
# [15] = system: HeLa; assay: as above; conditions: Gynecologic cancer cell panel viability, ATPlite luminescence, 48 h; series mostly up to 57.5 µM
# Outline: as §1
# [16] = system: JEG-3; assay: as above; conditions: Gynecologic cancer cell panel viability, ATPlite luminescence, 48 h; series mostly up to 57.5 µM
# Outline: as §1
# [17] = system: OV90; assay: as above; conditions: Gynecologic cancer cell panel viability, ATPlite luminescence, 48 h; series mostly up to 57.5 µM
# Outline: as §1
# [18] = system: SKOV3; assay: as above; conditions: Gynecologic cancer cell panel viability, ATPlite luminescence, 48 h; series mostly up to 57.5 µM
# Outline: as §1
# [19] = system: Tov-21-G; assay: as above; conditions: Gynecologic cancer cell panel viability, ATPlite luminescence, 48 h; series mostly up to 57.5 µM
# Outline: as §1
# Sequence of Phospholipid hydroperoxide glutathione peroxidase GPX4 (Homo sapiens) (P36969 whole entry, looked up): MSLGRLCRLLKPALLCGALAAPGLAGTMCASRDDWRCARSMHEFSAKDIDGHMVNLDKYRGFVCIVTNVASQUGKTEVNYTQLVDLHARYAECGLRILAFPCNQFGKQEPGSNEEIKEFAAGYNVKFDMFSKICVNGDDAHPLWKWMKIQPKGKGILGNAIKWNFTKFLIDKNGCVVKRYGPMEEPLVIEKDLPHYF
# Sequence of Calcium and integrin-binding protein 1 (Homo sapiens) (Q99828 whole entry, looked up): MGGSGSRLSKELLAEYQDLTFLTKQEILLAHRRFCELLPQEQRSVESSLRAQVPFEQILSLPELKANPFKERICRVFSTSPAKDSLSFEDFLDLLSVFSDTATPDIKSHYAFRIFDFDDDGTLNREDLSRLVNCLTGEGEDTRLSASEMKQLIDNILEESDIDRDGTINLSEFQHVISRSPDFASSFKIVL
# Sequence of Glutathione peroxidase 1 (Homo sapiens) (P07203 whole entry, looked up): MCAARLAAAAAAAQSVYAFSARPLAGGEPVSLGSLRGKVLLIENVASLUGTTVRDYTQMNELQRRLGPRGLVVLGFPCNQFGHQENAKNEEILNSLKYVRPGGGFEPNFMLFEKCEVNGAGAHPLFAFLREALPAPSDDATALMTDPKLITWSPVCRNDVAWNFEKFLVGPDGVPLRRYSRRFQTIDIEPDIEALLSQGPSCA
smiles,measurement,setting,value
C=C[C@H]1[C@H](O[C@@H]2O[C@H](CO)[C@@H](O)[C@H](O)[C@H]2O)OC=C2C(=O)N3Cc4c([nH]c5ccccc5c4=O)[C@@H]3C[C@H]21,Potency,[1],inactive
CCOC(=O)[C@H](CCc1ccccc1)N[C@@H](C)C(=O)N1C2CCCCC2C[C@H]1C(=O)O (stereo partly drawn),Potency,[1],inactive
CCOC(=O)c1ccc(NC2CCCCC2)c(N)c1,Potency,[1],inactive
CC1=CC(=O)[C@@H](O)[C@]2(C)C3[C@@H](O)[C@@H]4OC(=O)[C@@H]([C@H]4C)[C@]3(C)C(=O)[C@H](O)[C@@H]12 (stereo partly drawn),Potency,[2],inactive
same,Potency,[3],inactive
same,Potency,[4],inactive
same,Potency,[5],inactive
same,Potency,[6],inactive
same,outcome,[7],inactive
same,Potency,[8],inactive
same,Potency,[9],inactive
same,Potency,[10],inactive
same,Potency,[11],2.55 µM (active)
same,Potency,[12],inactive
same,Potency,[13],inactive
same,Potency,[14],inactive
same,Potency,[15],inactive
same,Potency,[16],inactive
same,Potency,[17],inactive
same,Potency,[18],inactive
same,Potency,[19],inactive
CC1(C=O)CCCC2(C)C1CCC13CC(CO)C(CCC12)C3 (stereo not drawn),Potency,[1],inactive
CC(=O)OCC(Cc1ccccc1)NC(=O)C(Cc1ccccc1)NC(=O)c1ccccc1 (stereo not drawn),Potency,[1],inactive
C=CC(C)(O)CC/C=C(\C)C(=O)O[C@@H]1[C@@H](O)[C@H](OC(C)(C=C)CC/C=C(\C)C(=O)O)O[C@H](CO)[C@H]1OC(=O)/C(C)=C/CCC(C)(O)C=C (stereo partly drawn),Potency,[1],inactive
COC(=O)/C=C/C=C/C(=O)OC1C=C2COC(=O)C2(O)C2(C)CCCC(C)(C)C12 (stereo not drawn),Potency,[1],inactive
CC1=CC(=O)CC(C)(CO[C@@H]2O[C@H](CO)[C@@H](O)[C@H](O)[C@H]2O)C1(O)/C=C/C(C)=C/C(=O)O (stereo partly drawn),Potency,[1],inactive
C=C1CCC2C(C)(COC3OC(COC(=O)CC(=O)O)C(O)C(O)C3O)CCCC2(C)C1CCC1=CCOC1=O (stereo not drawn),Potency,[1],inactive
CCOc1ccc(C(Nc2ccccn2)c2ccc3ccc(C)nc3c2O)cc1C (stereo not drawn),Potency,[1],inactive
CC/C=C\C(O)C(O)C1=C(C)C(=O)C2(O1)C(=O)NC(OC)(C(=O)c1ccccc1)C2O (stereo not drawn),Potency,[1],inactive
COC(=O)C(CC1(O)c2ccccc2N2C(=O)C(C)(C)N(O)C21)n1cnc2ccccc2c1=O (stereo not drawn),Potency,[1],inactive
CC1=C[C@@H]2[C@H]3[C@@H]4O[C@@](C)(CC[C@H]4O)[C@H]3CC(=O)[C@]23C(=O)N[C@@H](CC(C)C)[C@@H]3[C@@H]1C,Potency,[1],inactive
CC(=O)/C=C/C1C(C)CC(O[C@@H]2O[C@H](CO)[C@@H](O)[C@H](O)[C@H]2O)CC1(C)C (stereo partly drawn),Potency,[1],inactive
COc1cc(C(=O)O)ccc1OC1OC(CO)C(O)C(O)C1O (stereo not drawn),Potency,[1],inactive
